Test results taken from PubChem BioAssay.
Several values for one entry are separate records, joined by “and”; a condition that tells them apart may be missing. Identical values can stand only once.

Experiments:
[1] = system: Botulinum neurotoxin type F light chain protease (Clostridium botulinum); assay: Clostridium botulinum type F light chain protease inhibitors, microsphere substrate cleavage, validation (AID 588459); conditions: multiplex microsphere protease substrate cleavage assay, flow cytometry; at 10 µM; stronger effect = higher value
[2] = target: Botulinum neurotoxin type A (Clostridium botulinum) (UniProt P0DPI0); assay: BoNT/A light chain protease inhibitors, biochemical, multiplex microsphere flow cytometry, validation set (AID 588460); conditions: at 10 µM, stronger effect = higher value
[3] = target: Lethal factor (Bacillus anthracis) (UniProt P15917); assay: Bacillus anthracis lethal factor inhibition, microsphere flow cytometry protease assay, validation at 10 µM (AID 588461); conditions: multiplex microsphere protease cleavage assay, stronger effect = higher value

Measured: inhibition

Sequence of Botulinum neurotoxin type A (Clostridium botulinum) (P0DPI0 whole entry, looked up): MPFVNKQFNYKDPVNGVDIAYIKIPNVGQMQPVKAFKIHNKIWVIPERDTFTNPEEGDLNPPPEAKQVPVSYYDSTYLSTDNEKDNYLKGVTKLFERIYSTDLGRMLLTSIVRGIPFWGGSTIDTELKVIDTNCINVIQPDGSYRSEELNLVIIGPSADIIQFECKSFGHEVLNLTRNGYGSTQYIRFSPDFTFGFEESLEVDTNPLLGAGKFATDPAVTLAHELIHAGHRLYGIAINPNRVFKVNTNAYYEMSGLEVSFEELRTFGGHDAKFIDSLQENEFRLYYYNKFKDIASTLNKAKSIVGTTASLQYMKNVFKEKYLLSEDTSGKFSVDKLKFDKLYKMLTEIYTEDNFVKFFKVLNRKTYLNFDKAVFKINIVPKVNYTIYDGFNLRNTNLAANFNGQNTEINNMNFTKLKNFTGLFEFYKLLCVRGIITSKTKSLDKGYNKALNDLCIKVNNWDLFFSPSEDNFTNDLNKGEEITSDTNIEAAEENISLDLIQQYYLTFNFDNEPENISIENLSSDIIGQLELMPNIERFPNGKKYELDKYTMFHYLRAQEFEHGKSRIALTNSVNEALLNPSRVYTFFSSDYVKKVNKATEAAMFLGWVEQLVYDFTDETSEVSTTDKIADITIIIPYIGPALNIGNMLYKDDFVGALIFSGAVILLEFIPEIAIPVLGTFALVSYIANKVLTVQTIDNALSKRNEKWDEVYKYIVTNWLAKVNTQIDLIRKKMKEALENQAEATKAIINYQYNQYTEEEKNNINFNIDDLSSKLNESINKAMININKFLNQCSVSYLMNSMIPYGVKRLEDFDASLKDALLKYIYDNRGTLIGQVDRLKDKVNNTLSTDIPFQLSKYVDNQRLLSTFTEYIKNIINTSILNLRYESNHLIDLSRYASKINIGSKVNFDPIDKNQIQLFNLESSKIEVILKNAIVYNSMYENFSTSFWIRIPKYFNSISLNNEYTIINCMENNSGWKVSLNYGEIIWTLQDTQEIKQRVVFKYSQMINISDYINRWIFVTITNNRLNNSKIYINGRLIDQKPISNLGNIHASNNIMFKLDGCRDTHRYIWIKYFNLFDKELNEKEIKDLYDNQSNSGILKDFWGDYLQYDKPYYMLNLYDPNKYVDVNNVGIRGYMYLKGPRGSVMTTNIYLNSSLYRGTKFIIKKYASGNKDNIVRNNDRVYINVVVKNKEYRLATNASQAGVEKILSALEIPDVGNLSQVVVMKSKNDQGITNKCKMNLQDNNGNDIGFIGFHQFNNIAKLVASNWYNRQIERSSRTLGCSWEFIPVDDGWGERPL
Sequence of Lethal factor (Bacillus anthracis) (P15917 whole entry, looked up): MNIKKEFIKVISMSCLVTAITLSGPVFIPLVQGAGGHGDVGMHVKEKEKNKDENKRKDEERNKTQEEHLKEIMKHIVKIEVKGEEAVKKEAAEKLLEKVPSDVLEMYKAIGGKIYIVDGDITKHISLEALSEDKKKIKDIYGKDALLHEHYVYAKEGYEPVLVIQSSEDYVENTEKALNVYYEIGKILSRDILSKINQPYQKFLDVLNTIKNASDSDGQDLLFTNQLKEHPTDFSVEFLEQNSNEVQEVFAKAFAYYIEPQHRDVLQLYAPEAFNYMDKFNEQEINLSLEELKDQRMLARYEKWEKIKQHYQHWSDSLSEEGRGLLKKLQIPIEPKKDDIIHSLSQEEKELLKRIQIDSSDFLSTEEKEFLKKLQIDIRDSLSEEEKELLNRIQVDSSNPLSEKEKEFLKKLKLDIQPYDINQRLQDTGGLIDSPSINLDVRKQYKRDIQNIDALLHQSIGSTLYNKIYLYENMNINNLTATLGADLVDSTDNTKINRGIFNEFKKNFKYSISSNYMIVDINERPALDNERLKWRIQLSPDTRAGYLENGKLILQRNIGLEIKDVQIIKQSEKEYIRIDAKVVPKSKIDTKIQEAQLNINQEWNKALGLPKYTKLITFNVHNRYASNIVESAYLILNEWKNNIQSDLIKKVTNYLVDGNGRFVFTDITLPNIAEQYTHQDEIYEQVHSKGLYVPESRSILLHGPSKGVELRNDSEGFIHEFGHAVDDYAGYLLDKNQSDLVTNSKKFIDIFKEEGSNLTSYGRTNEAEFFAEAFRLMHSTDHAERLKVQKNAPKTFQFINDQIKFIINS

COc1cc(SC)ccc1C(=O)NC(C)C
inactive: [1] 2.9% | [2] 2.2% | [3] 0.8%

CC(C)C[C@H]1C(=O)N2CCC[C@H]2[C@]2(O)O[C@](NC(=O)[C@@H]3C=C4c5cccc6[nH]c(Br)c(c56)CC4N(C)C3)(C(C)C)C(=O)N12 (stereo not given in full)
inactive: [1] 5.1% | [2] 1.3% | [3] -5.6%

CCCCOc1cc(C(=O)NCCN(CC)CC)c2ccccc2n1
inactive: [1] 8.5% and -0.1% | [2] 1.5% and -0.6% | [3] -1.9% and 2.1%

NC(N)=NC(N)=Nc1ccc2ccccc2c1
inactive: [1] 3.6% | [2] 1% | [3] 1.8%

CCc1cc2c(C)cc(=O)oc2cc1OC(=O)C1CCCN1C(=O)OC(C)(C)C (stereo not given)
inactive: [1] 0.1% | [2] -1.6% | [3] -1.1%

CC(C)C(=O)Nc1c(O)c2ccccc2[nH]c1=O
inactive: [1] 3.5% | [2] -0.8% | [3] 1.1%

Cn1c2ccccc2c2cc(/C=C(\NC(=O)c3ccccc3)C(=O)O)ccc21
inactive: [1] -0.2% | [2] 0.3% | [3] 4.6%

COc1ccc(NC(=S)N2CCN(CCN3C(=O)c4cccc5cccc(c45)C3=O)CC2)cc1
inactive: [1] 2.5% | [2] 1.6% | [3] -3.3%

O=C(NCCc1c[nH]c2ccccc12)OCCSS(=O)(=O)O
inactive: [1] -4.5% | [2] -0.2% | [3] 3.7%

CCSc1nc(O)c(C2OC(=O)c3c2ccc(OC)c3OC)c(=O)n1CC (stereo not given)
inactive: [1] -0.7% | [2] 0.5% | [3] -2.4%
